Results: PubChem BioAssay (NCATS)
Results filed as inconclusive are left out. A call without a number means that no potency is given here. Calls of active or inactive are those of the source. Calls follow the shape of the dose curve; as a rule, active = well fitted inhibition curve with a large enough effect; inconclusive = small, poorly fitted or top-dose-only effect; inactive = flat fitted curve, though single readings scatter.

Each compound was assayed against Voltage-gated inwardly rectifying potassium channel KCNH2 (Homo sapiens) (UniProt Q12809) (assay: qHTS Assay for Small Molecule Inhibitors of the Human hERG Channel Activity (AID 588834;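 also: lower thallium flux fluorescence means stronger hERG block; nearly all actives have a fitted effect of over 50% in size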)). Settings: U2OS BacMam hERG, FluxOR thallium flux fluorescence; series mostly up to 46.1 µM.
Procedure, shortened: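 hERG-BacMam U2OS, 2000 cells/well; 0.7X FluxOR loading 1 hr RT dark; cpd ~10 min 37 °C; stim buffer; FDSS fluorescence 2 min @ 1 s; AC50 Hill fit.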
Potency is read from the fitted curve at half-maximal effect.

Voltage-gated inwardly rectifying potassium channel KCNH2 (Homo sapiens), sequence (Q12809 whole entry, looked up): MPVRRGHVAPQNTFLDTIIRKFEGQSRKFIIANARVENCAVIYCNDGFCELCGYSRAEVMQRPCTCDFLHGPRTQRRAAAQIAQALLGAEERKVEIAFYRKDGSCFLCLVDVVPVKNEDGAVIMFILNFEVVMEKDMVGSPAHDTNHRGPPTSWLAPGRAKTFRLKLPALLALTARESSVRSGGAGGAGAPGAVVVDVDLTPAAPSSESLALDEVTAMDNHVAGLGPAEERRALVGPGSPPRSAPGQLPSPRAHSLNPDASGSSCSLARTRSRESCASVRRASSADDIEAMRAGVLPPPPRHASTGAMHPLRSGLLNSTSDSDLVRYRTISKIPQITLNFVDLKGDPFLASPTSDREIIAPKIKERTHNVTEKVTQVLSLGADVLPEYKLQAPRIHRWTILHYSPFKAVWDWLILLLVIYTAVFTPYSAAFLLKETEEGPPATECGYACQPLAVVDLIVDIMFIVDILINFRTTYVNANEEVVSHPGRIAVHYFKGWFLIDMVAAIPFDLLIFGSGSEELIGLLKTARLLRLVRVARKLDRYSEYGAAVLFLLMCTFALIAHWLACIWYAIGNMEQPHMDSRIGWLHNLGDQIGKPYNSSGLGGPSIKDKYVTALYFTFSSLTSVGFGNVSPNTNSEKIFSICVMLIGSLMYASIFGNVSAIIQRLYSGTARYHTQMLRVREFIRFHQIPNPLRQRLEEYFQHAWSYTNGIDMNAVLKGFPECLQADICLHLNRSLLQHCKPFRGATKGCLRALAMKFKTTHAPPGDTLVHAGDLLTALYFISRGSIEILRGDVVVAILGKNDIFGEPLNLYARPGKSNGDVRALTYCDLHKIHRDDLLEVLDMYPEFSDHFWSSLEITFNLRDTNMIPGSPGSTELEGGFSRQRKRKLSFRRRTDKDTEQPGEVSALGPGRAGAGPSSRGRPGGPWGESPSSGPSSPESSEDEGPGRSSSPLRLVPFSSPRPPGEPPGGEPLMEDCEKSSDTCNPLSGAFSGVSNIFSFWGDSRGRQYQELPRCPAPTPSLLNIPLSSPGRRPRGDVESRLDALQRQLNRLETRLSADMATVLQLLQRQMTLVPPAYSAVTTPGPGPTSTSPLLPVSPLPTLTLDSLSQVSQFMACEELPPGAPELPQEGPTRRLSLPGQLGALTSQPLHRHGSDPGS

| Compound | Potency |
| --- | --- |
| CCN(CC)CCN1C(=O)CN=C(c2ccccc2F)c2cc(Cl)ccc21 | 3980 nM (active) |
| CCN(C(C)=O)c1cccc(-c2ccnc3c(C#N)cnn23)c1 | inactive |
| Cc1cccc(C)c1NC1=NCCCS1 | inactive |
| CC(C)NCC(O)c1ccccc1Cl (stereo not drawn) | inactive |
| C[C@@H]1O[C@@H](O[C@H]2C[C@@H](O)[C@]3(CO)[C@H]4[C@H](O)C[C@]5(C)[C@@H](C6=CC(=O)OC6)CC[C@]5(O)[C@@H]4CC[C@]3(O)C2)[C@H](O)[C@H](O)[C@H]1O | inactive |
| O=P1(NCCCl)OCCCN1CCCl (stereo not drawn) | inactive |
| Cc1ccc(-c2nc3ccc(C)cn3c2CC(=O)N(C)C)cc1 | inactive |
| c1ccc(C2CC2)c(OCC2=NCCN2)c1 | inactive |
| CN1C(=S)CN=C(c2ccccc2)c2cc(Cl)ccc21 | inactive |
| CN(C)[C@@H]1C(=O)C(C(N)=O)=C(O)[C@@]2(O)C(=O)C3=C(O)c4c(O)cccc4[C@@](C)(O)[C@H]3C[C@@H]12 | inactive |
| CCN(CC)CCOC(=O)C(O)(c1ccccc1)c1ccccc1 | 15800 nM (active) |
| O=C(NC(O)C(Cl)(Cl)Cl)NC(O)C(Cl)(Cl)Cl (stereo not drawn) | inactive |
| CC(C)(N)Cc1ccc(Cl)cc1 | inactive |
| NP(N)(=O)NC(=O)c1ccc(F)cc1 | inactive |
| O=[N+]([O-])c1cc([As](=O)(O)O)ccc1O | inactive |
| CC(=O)[C@H]1CC[C@H]2[C@@H]3CC[C@H]4C[C@](C)(O)CC[C@]4(C)[C@H]3CC[C@]12C | inactive |
| CC(C)=CC1C(C(=O)OCc2cccc(Oc3ccccc3)c2)C1(C)C (stereo not drawn) | inactive |

| Compound | Potency |
| --- | --- |
| NCC1(CC(=O)O)CCCCC1 | inactive |
| Clc1cccc(N2CCNCC2)c1 | inactive |
| c1ccc2c(c1)OCC(C1=NCCN1)O2 (stereo not drawn) | inactive |
| NCC(CC(=O)O)c1ccc(Cl)cc1 (stereo not drawn) | inactive |
| N#CC(C#N)=Cc1ccc(O)c(O)c1 | inactive |
| CC[C@@H](CO)NC(=O)[C@@H]1C=C2c3cccc4[nH]cc(c34)C[C@H]2N(C)C1 | inactive |
| N[C@@H](Cc1ccc(Oc2cc(I)c(O)c(I)c2)c(I)c1)C(=O)O | inactive |
| Cn1c(CCCC(=O)O)nc2cc(N(CCCl)CCCl)ccc21 | inactive |
| C=C1C[C@@H]2[C@H](CC[C@]3(C)C(=O)CC[C@@H]23)[C@@]2(C)C=CC(=O)C=C12 | inactive |
| CCC1(C2=NCCN2)Cc2ccccc2O1 (stereo not drawn) | inactive |
| CC[C@@H](CO)NC(=O)[C@@H]1C=C2c3cccc4c3c(cn4C)C[C@H]2N(C)C1 | inactive |
| CC[N+](CC)(CC)CC | inactive |
| FC(F)(F)c1cccc(C2=CCN(CCc3ccc4ccccc4c3)CC2)c1 | 1580 nM (active) |
| NN=C(N)N | inactive |
